The nature of the assay: qHTS Assay for Lipid Storage Modulators (AID 1519). As to activity change, negative = inhibition: % is scaled to controls: 0 for no effect and ±100 for the full control effect. Conditions: Drosophila S3 cells, BODIPY lipid droplet/cell ratio, laser cytometry, cells loaded with oleic acid; for activity change, negative = inhibition: at 57.5 µM (top of the series). An excerpt:
NIH Molecular Libraries Probe Production Centers Network [MLPCN]
NIH Chemical Genomics Center [NCGC]
Assay Submitter (PI): Beller, Mathias; Max-Planck-Institut fur Biophysikalische Chemie
NCGC Assay Overview: Storing lipids as a reservoir for energy or the anabolism of elementary metabolites is a common feature of probably all cells and is conserved from bacteria to humans. The universal cellular lipid storage organelle is the so-called lipid storage droplet (LD). Although ubiquitous, LDs share a simple structure composed of a hydrophobic core that harbors the storage lipids, which is shielded by a droplet-specific phospholipid monolayer to which proteins are attached. The current model of LD biogenesis involves an incorporation of the lipid core into the membrane leaflets of the endoplasmic reticulum (ER) followed by a subsequent budding-like maturation of a LD, which ultimately pinches off. Once released, LD volume can increase by localized lipogenesis or fusion of existing droplets. Storage lipids are re-mobilized enzymatically by lipase activity. Lipase regulation in the adipocyte is heavily studied and involves multiple components including catecholamine signaling, the LD-associated proteins Perilipin and comparative gene identification-58 (CGI-58) and at least two lipases named hormone sensitive lipase (HSL) and adipocyte triglyceride lipase (ATGL). LD regulation outside of the adipocyte is poorly understood and only few components are known. However, there is an urgent need to learn more about ectopic fat depots as mislocalized storage of lipids, for example in the liver or muscle, is an eminent health problem associated with insulin resistance or the metabolic syndrome. We developed a laser-scanning cytometer assay to enable 1,536-well screening and combined the results of the small molecules screen with an RNAi database based on lipid storage.
NCGC Assay Protocol Summary:
We dispensed 4 uL of cells at 1.25 x 10^6 cells/mL into LoBase Aurora COC 1,536-well plates (black walled, clear bottom) with a bottle-valve solenoid-based dispenser (Aurora) to obtain 5,000 cells/well. Triacsin C (Sigma-Aldrich T-4540), an inhibitor of long-chain fatty acyl CoA synthetase that blocks synthesis of triglycerides, was used as a positive control for lipid under-storage. A total of 23 nL of compound solution of different concentrations were transferred to the assay plates using a Kalypsys pin tool equipped with a 1,536-pin array containing 10-nL slotted pins (FP1S10, 0.457-mm diameter, 50.8 mm long; V&P Scientific). One microliter of oleic acid (400 uM) was added, and the plate was lidded with stainless steel rubber gasket lined lids containing pinholes. […] Fluorescence was detected by excitation of the fluorophores with a 488-nm laser on an Acumen Explorer (TTP Lab Tech). The total intensity in channel 1 (500-530 nm) reflected lipid droplet accumulation. […] The ratio of the total intensity in PMT channel 1 over total intensity of channel 3 was also calculated. Percent activity was computed relative to an internal control (100% inhibited lipid droplet deposition due to the presence of 20 uM Triacsin C), which was added to 32 wells/plate.

[1] abbreviates: measured here: cell count channel max response.
Setting [2] is: measured here: lipid channel max response.

Structures are written as SMILES. “And” between values parts separate entries of the source, which are not always exact repeats. Identical values can stand only once. Inconclusive results are not listed. The source made the active and inactive calls. Calls follow the shape of the full dose curve.
Potency is read from the fitted curve at half-maximal effect.

On to `C[C@H](O)C(=O)C1=Nc2c(nc(N)[nH]c2=O)NC1`, for which the activity change, negative = inhibition was 3.44% (inactive). The max response under setting [1] is 8.97%. Moreover, the max response under setting [2] was 8.64%.
Consider `CN1CCC2(CCN3CCc4c(oc5ccccc45)C3C2)N(C)C1=O` (configuration not stated), for which the activity change, negative = inhibition was -0.497% (inactive). The max response under setting [1] amounted to 45.8%. Under setting [2], the max response was found to be 48%.
As to `NC(=O)CNCCC(c1ccccc1)c1ccccc1`, the activity change, negative = inhibition was 0.71% (inactive). Also, the max response under setting [1] is -14.5%. Further, under setting [2], the max response was -14.2%.
`Oc1ccc(Cn2cc[nH]c2=S)cc1`: the activity change, negative = inhibition is -3.19% (inactive). Further, under setting [1], the max response is -28.3%. The max response under setting [2] was -29.9%.
In the same order, the values of `NC(Cc1cccc(-c2ccccc2CP(=O)(O)O)c1)C(=O)O` (configuration not stated) are 1.29% (inactive), 44.3% and 44.8%.
The corresponding values for `c1ccc(C2CN3CCSC3=N2)cc1` (configuration not stated) are 7.49% (inactive), 0.909% and 10.3%.
In the same order, the values of `CCCCOc1cc(CC2CNC(=O)N2)ccc1OC` (configuration not stated) are 7.3% (inactive), 28.9% and 40.3%.
For `COc1ccc(CCN(C)CCc2ccc(OC)c(OC)c2)cc1OC`, the activity change, negative = inhibition was -1.77% (inactive) and -1.64% (inactive). Besides, under setting [1], the max response is 7.2% and 26.8%. The max response under setting [2] was 4.66% and 25.1%.
As to `OC[C@H]1O[C@@H](n2cnc3cncnc32)[C@H](O)[C@@H]1O`, the activity change, negative = inhibition is -4.73% (inactive). Under setting [1], the max response was determined as 0.328%. The max response under setting [2] is -1.94%.
With `Cc1cccc(C)c1OCC(N)C(C)C` (configuration not stated), the activity change, negative = inhibition was 0.702% (inactive). Also, the max response under setting [1] was 60.7%. Under setting [2], the max response was determined as 59.8%.
On to `N[C@H](C(=O)O)[C@H](O)C(=O)O`, for which the activity change, negative = inhibition is 1.02% (inactive). In addition, the max response under setting [1] is -11.9%. Moreover, the max response under setting [2] was -6.36%.
For `Nc1ncnc2c1ncn2C1CCCO1` (configuration not stated), the activity change, negative = inhibition is -1.26% (inactive). Moreover, under setting [1], the max response was found to be 24.9%. Besides, under setting [2], the max response stood at 22.8%.
For the molecule `O=C(O)C1CCNCC1`, the activity change, negative = inhibition was -0.0209% (inactive). Moreover, under setting [1], the max response was 11.3%. In addition, the max response under setting [2] is 10%.
`CN(C)S(=O)(=O)c1ccc2c(c1)/C(=C/c1cc3c([nH]1)CCCC3)C(=O)N2`: the Potency was 28.2 µM (active). Besides, the max response under setting [1] was 59.5%. Under setting [2], the max response is -52.8%.

For the origin of these results see PubChem BioAssay (NCATS).
